Data taken from PubChem BioAssay.
Entries with a potency or affinity are not part of this list. A number with no mark means an inactive call.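 How the source made its calls: active means signal drop whose fitted half-maximal concentration is at most twice the top valid dose, in every test run; inconclusive means mixed calls across runs, poor fit, or flat 30 to 70% inhibition; inactive means wrong direction, flat within 30%, or potency beyond limit.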

Experiment: RMG-1 ovarian cancer cell viability loss – cherry-pick, dose response (AID 687029);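 further: cells exposed to compound for 96 hours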
Conditions: RMG-1 viability, CellTiterGlo ATP luminescence, 96 h; series mostly up to 35 µM; activity change, negative = inhibition: at the top concentration

With `COc1ccccc1C#Cc1ccc([C@H]2[C@H](C#N)N(C(=O)C3CCCC3)[C@H]2CO)cc1` as the molecule, how does the “activity change, negative = inhibition” value read?
The value was 26.2%.

Which “activity change, negative = inhibition” value does the source give for `C[C@@H]1CCCCO[C@H](CN(C)Cc2ccc(C(F)(F)F)cc2)[C@@H](C)CN([C@@H](C)CO)C(=O)c2cc(NC(=O)c3ccccc3)ccc2O1` here?
Its value is 29.4%.

For `C[C@@H]1CCCCO[C@H](CN(C)C(=O)Cc2ccccc2)[C@@H](C)CN([C@@H](C)CO)C(=O)c2cc(NS(=O)(=O)c3ccc(Cl)cc3)ccc2O1`, which “activity change, negative = inhibition” value is on record?
Its value is 22.8%.

Which “activity change, negative = inhibition” value does the source give for `C[C@H](CO)N1C[C@H](C)[C@H](CN(C)CC2CCCCC2)OCCCC[C@H](C)Oc2ccc(NC(=O)Nc3ccccc3)cc2C1=O` here?
Its value is 22.7%.

With `CN(C)CCCN(C(=O)CCOc1ccccc1)c1nc2c(F)cccc2s1` as the molecule, how does the “activity change, negative = inhibition” value read?
Its value is 46.9%.

For `COc1ccc(-c2cc(C(F)(F)F)nc(S(=O)(=O)CCCC(=O)Nc3cc(C)on3)n2)cc1OC`, which “activity change, negative = inhibition” value is on record?
Its value is -122%.

Which “activity change, negative = inhibition” value does the source give for `COc1ccc(S(=O)(=O)Nc2ccc3c(c2)C(=O)N([C@H](C)CO)C[C@H](C)[C@H](CN(C)S(=O)(=O)c2ccc(F)cc2)OCCCC[C@H](C)O3)cc1` here?
The value was 20.3%.

With `O=C(CCS(=O)(=O)c1ccccc1)Nc1nc2ccc(F)cc2s1` as the molecule, how does the “activity change, negative = inhibition” value read?
Its value is 21.9%.

Which “activity change, negative = inhibition” value does the source give for `O=c1[nH]c(-c2ccccn2)nc2sc(-c3ccccc3)cc12` here?
Its value is 13.5%.

Which “activity change, negative = inhibition” value does the source give for `COc1ccc(-c2cnc3c(NC=O)cc(-c4ccccc4OC)cn23)cc1OC` here?
Its value is -130%.

For `CC(C)(C)c1nnc(NC(=O)CCS(=O)(=O)c2ccccc2)s1`, which “activity change, negative = inhibition” value is on record?
Its value is 11.2%.

With `O=C(CN1C(=O)c2ccccc2S1(=O)=O)c1ccc(Cl)cc1Cl` as the molecule, how does the “activity change, negative = inhibition” value read?
The value was 12.7%.

For `C#CCN(C[C@@H]1[C@@H](OC(=O)NC2CCCC2)[C@@H](OC(=O)NC2CCCC2)Cn2c(=O)ccc(=O)n21)S(=O)(=O)c1ccc(C)cc1`, which “activity change, negative = inhibition” value is on record?
Its value is 0.418%.

With `C[C@@H]1CN([C@@H](C)CO)C(=O)c2cc(NC(=O)CCC(F)(F)F)ccc2O[C@@H](C)CCCCO[C@H]1CN(C)Cc1ccc(C(F)(F)F)cc1` as the molecule, how does the “activity change, negative = inhibition” value read?
Its value is 30.1%.
